# KinaseGlo FLuc – blocks Kinase-Glo luciferase, a counter-screen artifact; Kinase-Glo luciferase, ATP luminescence, 8 min; Potency, µM (series often up to 38.3 µM), most hits filed as inhibitors; 200,000 compounds, 0.28% hits; also: nearly all actives have a fitted effect of over 60% in size
#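 Kinase-Glo luciferase light output from ATP and luciferin was measured with 10 uM ATP, within the enzyme's linear range. Buffer: 50 mM imidazole pH 7.2, 50 mM KCl, 7 mM MgCl2, 0.01% Tween 20, 0.05% BSA; luminescence read after 8 min at ambient temperature.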
# NPC1 prom act – NPC1 promoter activation; Huh7 NPC1 promoter luciferase reporter, 24 h; 320,000 compounds, 2.4% hits; AID 485313; Potency, µM (highest dose often 9.22 µM), hits mostly activators; also: nearly all actives have a fitted effect of over 60% in size
#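 Stably transfected Huh7 (NPC1 promoter→luciferase), 1500 cells/well in Opti-MEM + 10% FBS, 2 h settle, then compound 24 h at 37 °C. Luminescence after 10 min with Amplite reagent.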
# ELG1 genotoxic – induces genotoxicity in HEK293T cells with luciferase-tagged ELG1; HEK293T ELG1-luciferase reporter, luminescence, 16 h; Potency, µM (doses to about 46 µM), hits mostly activators; 330,000 compounds, 1.3% hits; AID 504466; also: nearly all actives have a fitted effect of over 60% in size
#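 Step 1: seed 2,000 HEK293T ELG1-luciferase cells per well. Step 2: add compound or DMSO, incubate 16 hr at 37 °C. Step 3: ONE-Glo, 30 min at room temperature, read luminescence.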
# Rab9 prom act – activators of Rab9 promoter. Huh7 Rab9 promoter-luciferase reporter, luminescence, 24 h. Potency, µM (highest dose often 9.22 µM), usual class: activators. 320,000 compounds, 2.8% hits; also: nearly all actives have a fitted effect of over 60% in size
#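 Using Huh7 cells stably transfected with Rab9 promoter–luciferase, compounds were incubated 24 h at 37 °C, 5% CO2; luciferase luminescence was read 10 min after reagent addition.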
# SMN2 splice enh – increases expression of the SMN2 splice variant; HEK293 SMN2-luciferase splicing reporter, luminescence, 30-36 h; Potency, µM (top dose mostly 46.1 µM), most hits filed as activators; 210,000 compounds, 2.8% hits; also: nearly all actives have a fitted effect of over 55% in size
#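 qHTS luciferase splicing reporter: luminescence rises when SMN2 exon 7 is included in transfected HEK293 cells. Compound exposure lasted 30-36 h at 37C, with 4.5 mM final sodium butyrate as control, followed by a ONE-Glo read.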
# FLuc modulator – firefly luciferase modulation, counter-screen for miR-21 project. P08659. purified FLuc, Km substrates, luminescence inhibition. Potency, µM (series often up to 57.5 µM), hits mostly inhibitors. 360,000 compounds, 6.9% hits. AID 588342; also: nearly all actives have a fitted effect of over 55% in size
# Target sequence (P08659 whole entry, looked up): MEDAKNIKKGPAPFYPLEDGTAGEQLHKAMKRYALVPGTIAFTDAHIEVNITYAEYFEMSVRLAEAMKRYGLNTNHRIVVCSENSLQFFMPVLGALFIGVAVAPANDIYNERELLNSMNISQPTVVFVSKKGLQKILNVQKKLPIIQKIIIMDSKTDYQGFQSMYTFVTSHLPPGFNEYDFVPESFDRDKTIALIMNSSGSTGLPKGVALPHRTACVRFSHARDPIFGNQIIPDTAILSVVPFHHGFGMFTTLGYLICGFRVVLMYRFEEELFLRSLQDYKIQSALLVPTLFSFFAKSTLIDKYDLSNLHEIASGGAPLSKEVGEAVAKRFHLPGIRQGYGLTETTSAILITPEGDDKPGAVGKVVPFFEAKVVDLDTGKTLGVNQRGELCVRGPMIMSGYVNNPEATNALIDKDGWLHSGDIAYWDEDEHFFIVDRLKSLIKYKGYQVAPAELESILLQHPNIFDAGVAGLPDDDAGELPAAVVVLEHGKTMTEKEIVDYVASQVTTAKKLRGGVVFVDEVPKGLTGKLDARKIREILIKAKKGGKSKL
#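 Purified P. pyralis luciferase, 10 nM final, with Km-level 10 uM D-luciferin and 10 uM ATP in 50 mM Tris acetate pH 7.5, 10 mM Mg acetate, 0.01% Tween-20, 0.05% BSA; 6-point qHTS titration about 60 µM downward; luminescence read.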
# Numbers stand for hits; – = inactive; ? = inconclusive; · = no result given; [ ] = remark or other dose. Most compounds without a hit are left out; they make up all but 7.4% or so of the library. Calls follow the shape of the dose curve; as a rule, active = well fitted curve in the direction sought with a large enough effect; inconclusive = small, poorly fitted or top-dose-only effect, or another doubt; inactive = no such curve, though single readings can be large; an effect the other way counts as inactive or inconclusive.
SMILES,KinaseGlo FLuc,NPC1 prom act,ELG1 genotoxic,Rab9 prom act,SMN2 splice enh,FLuc modulator
COc1ccc(Nc2cc(Nc3ccccc3)ncn2)cc1,·,2µM,?,2µM,·,?
COc1ccc(N(CC(=O)NCC2CCCO2)C(=O)CCC(=O)Nc2cc(C)on2)cc1OC (configuration not stated),·,–,–,–,·,–
Cn1c(NC(=O)CCc2ccccc2)cc(=O)n(C)c1=O,–,?,16µM,2.8µM,?,13µM
N#C/C(=C\c1ccc(Sc2ccccc2)o1)c1nc2ccccc2[nH]1,–,2.8µM,?,2.2µM,11µM,2.7µM
O=C(NNC(=S)NC(=O)C12CC3CC(CC(C3)C1)C2)c1ccncc1,–,–,–,–,–,?
CN1CCN(C(c2ccc(F)cc2)c2sc3nc(-c4ccco4)nn3c2O)CC1 (configuration not stated),·,·,·,·,·,–
Cc1noc(C)c1C(=O)OCC(=O)c1ccc[nH]1,–,–,–,–,–,–
CCN1CCN(Cc2ccc(NC(=O)c3cc(NC(=O)c4ccc5n[nH]nc5c4)cc(OC)c3)cc2C(F)(F)F)CC1,·,–,–,–,·,2.7µM
Cc1ccc(-c2csc(N)n2)s1,–,?,?,–,–,15.1µM
COc1ccc2cc(C(=O)/C=C/c3cc(OC)c(O)c(OC)c3)ccc2c1,·,?,–,–,·,1.9µM
NC(=O)c1sc2nc(-c3ccco3)ccc2c1N,–,?,?,?,?,11µM
O=C(Nc1ccc(F)cc1F)c1csc(-c2cccs2)n1,–,–,–,?,?,6.7µM
CCOc1cccc(C(=O)Nc2cccc(-c3nnc(-c4ccc(C)cc4)o3)c2)c1,–,–,–,–,–,–
C/C(=N\NC(=O)c1c[nH]c2ccccc12)c1ccc2c(c1)OCO2,–,–,–,–,–,27µM
CCc1nc2c(oc3ccccc32)c(=O)[nH]1,–,–,–,–,–,?
O=c1c2c(nc3cc(-c4ccc(F)cc4)[nH]n13)CCCC2,–,?,2.3µM,0.45µM,?,1.5µM
N#C/C(=C\c1ccccc1C(=O)O)c1nc2ccccc2[nH]1,·,–,–,–[1.84 µM],·,–
CCOC(=O)c1ccc(Nc2c(-c3ccc(OC)cc3)nc3nc[nH]n23)cc1,·,·,·,·,·,–
Cc1ccc(C2=Nc3ccccc3N(CC(=O)Nc3ccccc3C)C(=O)C2)cc1C,·,·,·,·,·,11µM
COc1ccc(S(=O)(=O)N2CCCCCC2)cc1NC(=O)Cc1n[nH]c(=O)c2ccccc12,·,–,–,–,·,–
Cc1nc2cc(-c3ccccc3)sc2c(=O)n1N,2.24µM,?,–,?,1.41µM,0.675µM
Cc1ccc(C(=O)COC(=O)CCN2C(=O)C3C4C=CC(C5CC45)C3C2=O)cc1 (configuration not stated),·,–,–,–,·,?
CCCCOC(=O)Nc1ccc(S(=O)(=O)Nn2cnnc2)cc1,–,–,–,–,–,–
CN(C(=O)COC(=O)c1ccccc1SCC(=O)N1CCCC1)C1(C#N)CCCCC1,·,–,–,–,·,?
CC(C)(C)NS(=O)(=O)c1cccc(S(=O)(=O)c2cccc(S(=O)(=O)NC(C)(C)C)c2)c1,–,2.51µM,?,1.58µM,14.1µM,5.36µM
SMILES,KinaseGlo FLuc,NPC1 prom act,ELG1 genotoxic,Rab9 prom act,SMN2 splice enh,FLuc modulator
O=C(COC(=O)C1CCN(S(=O)(=O)c2cccs2)CC1)Nc1ccccc1,–,–,–,–,–,–
Cc1ccc(-n2nc3ccc(NC(=O)c4oc5ccc(C)cc5c4C)cc3n2)cc1,·,·,·,·,–,–
O=C(Nc1ccc(F)c(S(=O)(=O)N2CCOCC2)c1)C1CCCCC1,·,–,–,–,·,–
O=C(COc1ccccc1)Nc1ccc(S(=O)(=O)N2CCOCC2)cc1,–,–,–,–,–,–
C=CCSC1=N/C(=C\c2ccc(C)o2)C(=O)S1,–,–,–,–,–,15µM
Cc1ccc(Cc2nc3ccccc3[nH]2)cc1,·,–,–,–,·,–
CCc1cccc(NC(=O)c2cc3c(=O)n(Cc4ccc(OC)cc4)ccc3nc2C)c1,·,·,·,·,·,–
COc1ccc(-c2csc(NC(=O)c3ccc(OCC(=O)N4CCOCC4)c(OC)c3)n2)cc1,–,–,–,–,–,17µM
COC(=O)c1ccc2nc(-c3cccc(N)c3)cn2c1,–,0.501µM,?,1µM,·,0.601µM
Cc1ccc2oc(-c3cccc(N)c3)nc2c1,·,1µM,2.3µM,0.63µM,·,0.76µM
Cc1occc1C(=O)NNC(=S)Nc1ccccc1C(F)(F)F,–,?,–,2.8µM,?,–
O=C(Nc1ccc(F)cc1)Nc1ccc2ccccc2n1,·,?,–,–,·,–
COc1ccc(NC(=O)c2c(NC(=O)CCC(=O)O)sc3c2CCCCC3)cc1,–,–,–,–,·,–
COCCn1c(SCC(=O)NCC2CCCO2)nc2c([nH]c3ccccc32)c1=O (configuration not stated),·,–,–,–,·,–
c1ccc2nc(-c3ccc4c(c3)OCO4)ccc2c1,–,0.56µM,2.6µM,0.32µM,13µM,0.95µM
Cn1cc([N+](=O)[O-])c(C(=O)Nc2ccc(C3CCCCC3)cc2)n1,–,–,–,?,·,11µM
Cc1c(C(=O)C(=O)NCc2cccs2)c2ccccc2n1C,–,–,–,–,–,–
COc1cccc(C(=O)COC(=O)c2cc(-c3cccs3)nc3ccccc23)c1,·,·,·,·,–,–
O=C(Nc1cccc(Cl)c1)c1cc(-c2ccc3c(c2)OCCO3)on1,·,·,·,·,·,0.48µM
Cc1ccc(/C=N/Nc2ccc(C(=O)O)cc2)o1,–,0.71µM,?,0.4µM,10µM,6.7µM
COc1ccc(/C=C2/CCc3ccccc3C2=O)cc1CN1CCOCC1,–,–,–,–,–,9.53µM
O=[N+]([O-])c1nn(-c2ccc3c(c2)OCCO3)n(O)c1=NC1CCCC1,–,–,?,?,–,–
Cc1ccc2c(c1)sc(=NC(=O)c1cccs1)n2C,?,3.5µM,0.52µM,3.5µM,–,0.15µM
O=C(Cc1csc(NC(=O)Nc2cccc(Cl)c2)n1)NC1CCCC1,·,–,–,–,·,?
Cn1cc([N+](=O)[O-])c(C(=O)Nc2ccc(-c3nc4ccccc4[nH]3)cc2)n1,–,?,?,?,8.9µM,2.7µM
SMILES,KinaseGlo FLuc,NPC1 prom act,ELG1 genotoxic,Rab9 prom act,SMN2 splice enh,FLuc modulator
O=C(O)c1ccc(N2Cc3ccccc3C2)cc1O,?,–,–,–,–,23.9µM
CC(=O)Nc1cccc(-c2nnc(-c3ccccc3)o2)c1,–,3.55µM,8.2µM,3.55µM,12.6µM,12µM
O=C(N/N=C/c1c[nH]c2ccccc12)c1sc2ccccc2c1Cl,–,–,?,?,?,12µM
CCOC(=O)c1sc(NC(=O)c2sccc2C)cc1C,11µM,0.63µM,2.6µM,0.56µM,6.3µM,1.7µM
CCOc1ccc(NC(=O)/C=C/c2ccccc2)c([N+](=O)[O-])c1,–,–,–,?,?,?
CCn1c(Cc2ccc(OC)cc2)nc2ccccc21,·,–,–,–,·,–
CC(=O)N=c1sc2ccccc2n1C,–,–,–,–,–,–
CCC(=O)Nc1cc2nn(-c3ccccc3)nc2cc1Cl,–,0.32µM,0.52µM,0.28µM,0.89µM,0.67µM
CCOc1ccccc1NC(=O)c1ccccc1-c1nc(-c2ccccc2OC)no1,·,–,–,–,·,11µM
COc1ccc(/C=N/NC(=O)c2cc(C34CC5CC(CC(C5)C3)C4)[nH]n2)cc1O,–,–,?,–,–,15µM
COC(=O)N1CC=CC1(C)C(=O)NCc1ccc(C)o1 (configuration not stated),–,·,·,·,–,·
Cc1[nH]c2ccccc2c1/C=C(\C#N)C(=O)NCC1CCCO1 (configuration not stated),–,–,–,–,·,?

# Screening results (PubChem BioAssay)
